Measured values as given in paper PMC5540273 (PLoS ONE, 2017).

Key:
Conditions in all cases: concentration: 1 μM, replicates: in singlicate; n = 1
BLK = test system: BLK
BMPR1A = test system: BMPR1A
BMPR1B = test system: BMPR1B
BMPR2 = test system: BMPR2
BMX = test system: BMX
BRAF = test system: BRAF
BRK = test system: T1, BRK
T1 construct: gene PTK6

BRSK1 = test system: BRSK1
BRSK2 = test system: BRSK2
BTK = test system: BTK
BUB1 = test system: BUB1
CAMK1B = test system: CAMK1B
CAMK1D = test system: CAMK1D
CAMK1G = test system: CAMK1G
CAMK1 = test system: CAMK1
CAMK2A = test system: CAMK2A
CAMK2B = test system: CAMK2B
CAMK2D = test system: CAMK2D
CAMK2G = test system: CAMK2G
CAMK4 = test system: CAMK4
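Note: KINOMEscan kinase panel screen.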

SMILES | %Inh (BLK) [%] | %Inh (BMPR1A) [%] | %Inh (BMPR1B) [%] | %Inh (BMPR2) [%] | %Inh (BMX) [%] | %Inh (BRAF) [%] | %Inh (BRK) [%] | %Inh (BRSK1) [%] | %Inh (BRSK2) [%] | %Inh (BTK) [%] | %Inh (BUB1) [%] | %Inh (CAMK1B) [%] | %Inh (CAMK1D) [%] | %Inh (CAMK1G) [%] | %Inh (CAMK1) [%] | %Inh (CAMK2A) [%] | %Inh (CAMK2B) [%] | %Inh (CAMK2D) [%] | %Inh (CAMK2G) [%] | %Inh (CAMK4) [%]
NS(=O)(=O)c1cccc(-c2ccc3ncc(N4CCOCC4)nc3c2)c1 [GSK1535721] | 0 | 0 | 7 | 2 | 30 | 0 | 13 | 0 | 0 | 1 | 0 | 7 | 18 | 15 | 12 | 0 | 2 | 21 | 17 | 0
CCn1cnc2c(N)ncnc21 [GW345098] | 12 | 24 | 15 | 35 | 41 | 0 | 8 | 5 | 0 | 0 | 3 | 0 | 10 | 0 | 9 | 6 | 8 | 0 | 0 | 1
CCc1ccnc(/C=C/c2n[nH]c3cc(Sc4ccccc4C(=O)NC)ccc23)c1 | 17 | 0 | 0 | 17 | 0 | 4 | 0 | 27 | 17 | 0 | 49 | 8 | 0 | 2 | 0 | 4 | 0 | 9 | 18 | 0
c1ccc(-c2n[nH]cc2-c2ccnc3ccccc23)nc1 [GW271431] | 49 | 0 | 13 | 0 | 22 | 0 | 22 | 0 | 0 | 0 | 0 | 23 | 28 | 13 | 23 | 0 | 0 | 19 | 25 | 0
O=C(Nc1n[nH]c2cc(-c3cccc(F)c3)ccc12)C1CC1 [SB-735464] | 0 | 16 | 65 | 28 | 0 | 1 | 0 | 34 | 33 | 0 | 0 | 0 | 22 | 0 | 31 | 19 | 1 | 0 | 27 | 0
CN1c2ccc(CNc3ccc(F)cc3)cc2-c2c(cnn2C)S1(=O)=O | 0 | 0 | 0 | 0 | 0 | 36 | 0 | 0 | 0 | 0 | 0 | 0 | 50 | 0 | 63 | 0 | 1 | 4 | 0 | 0
O=C(c1ccc(-c2cc(-c3c[nH]nc3-c3ccccn3)ccn2)cc1)N1CCOCC1 [GW812171] | 0 | 0 | 11 | 16 | 0 | 32 | 0 | 0 | 10 | 0 | 20 | 0 | 21 | 0 | 14 | 0 | 0 | 0 | 0 | 0
CN1c2ccc(NCc3ccc(F)cc3)cc2-c2c(cnn2C)S1(=O)=O | 0 | 0 | 1 | 0 | 0 | 17 | 0 | 0 | 0 | 0 | 0 | 0 | 0 | 0 | 0 | 0 | 0 | 3 | 15 | 22
COCCNC(=O)c1ccc(-c2cc(C(=O)NC3CC3)cc(F)c2C)cc1 [GW868318] | 0 | 19 | 19 | 46 | 7 | 10 | 0 | 0 | 18 | 0 | 51 | 5 | 10 | 0 | 14 | 7 | 10 | 8 | 13 | 7
